The supplement of paper PMC10849652
About 8,800 targets were measured; listed, in parts, are those with a hit and a random draw of the rest. About 0.5% of all pairs of compound and target were hits.

Tests used:
Experiment in all cases: log2 fold change, soluble protein after heating vs DMSO (PISA); higher = thermal stabilisation; K562 lysate, 10 uM; active = over 0.2 and 3.5 SD of the protein, either way, in both replicates (recomputed)
[1] = compound: C1=CC=C(C=C1)[C@H](COC2=CC3=C(C=C2)NC(=O)N3)NC(=O)C4=CC=CN(C4=O)CC5=CC(=C(C=C5)F)F
In short: (§1)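 The values are log-two fold changes in thermal stability compared with solvent controls and come from duplicates. They were obtained by TMTpro 16plex LC-MS/MS, with channel sums equalised, on the supernatant after 21,000xg for 90 min. That supernatant came from crude K562 extract at 1 mg/mL protein treated with 10 μM compound for 30 min, heated for 3 min across 48°C-58°C, pooled and brought to 0.5% NP-40 at 4°C.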

[2] = compound: CC1=C(SC2=C1C(=N[C@H](C3=NN=C(N32)C)CC(=O)N)C4=CC=C(C=C4)Cl)C
In short: as §1

[3] = compound: CC1=C2C(=CC=C1)N=C(N(C2=O)C3=CC=CC=C3C)CN4C=NC5=C(N=CN=C54)N
In short: as §1

[4] = compound: Cc1sc2c(c1C)C(c1ccc(Cl)cc1)=N[C@@H](CC(=O)OC(C)(C)C)c1nnc(C)n1-2
In short: as §1

[5] = compound: c1ccc([C@@H]2C[C@H]2NC2CCNCC2)cc1
In short: as §1

Measured: log2 fold change

CTNND1 isoform 3 (UniProt O60716)
inactive: [1] -0.021 | [2] 0.035 | [3] 0.058 | [4] 0.036 | [5] 0.028

CIAO2A (UniProt Q9H5X1)
inactive: [1] -0.049 | [2] 0.062 | [3] 0.023 | [4] -0.032 | [5] 0.064

DDX20 (UniProt Q9UHI6)
inactive: [1] -0.008 | [2] -0.064 | [3] -0.006 | [4] 0.027 | [5] 0.077

COG5 isoform 2 (UniProt Q9UP83)
inactive: [1] 0.034 | [2] 0.045 | [3] -0.042 | [4] -0.003 | [5] 0.033

DICER1 (UniProt Q9UPY3)
inactive: [1] 0.028 | [2] 0.006 | [3] 0.045 | [4] 0.029 | [5] -0.038

CLCN3 (UniProt P51790)
inactive: [1] 0.094 | [2] 0.014 | [3] 0.061 | [4] 0.063 | [5] 0.017

DENND6A (UniProt Q8IWF6)
inactive: [1] -0.101 | [2] -0.008 | [3] -0.026 | [4] 0.039 | [5] 0.023

CTNNBL1 (UniProt Q8WYA6)
inactive: [1] -0.003 | [2] 0 | [3] 0.004 | [4] -0.087 | [5] 0.073

DOCK10 (UniProt Q96BY6)
Chain of UniProt Q96BY6 (Q96BY6 whole entry, looked up): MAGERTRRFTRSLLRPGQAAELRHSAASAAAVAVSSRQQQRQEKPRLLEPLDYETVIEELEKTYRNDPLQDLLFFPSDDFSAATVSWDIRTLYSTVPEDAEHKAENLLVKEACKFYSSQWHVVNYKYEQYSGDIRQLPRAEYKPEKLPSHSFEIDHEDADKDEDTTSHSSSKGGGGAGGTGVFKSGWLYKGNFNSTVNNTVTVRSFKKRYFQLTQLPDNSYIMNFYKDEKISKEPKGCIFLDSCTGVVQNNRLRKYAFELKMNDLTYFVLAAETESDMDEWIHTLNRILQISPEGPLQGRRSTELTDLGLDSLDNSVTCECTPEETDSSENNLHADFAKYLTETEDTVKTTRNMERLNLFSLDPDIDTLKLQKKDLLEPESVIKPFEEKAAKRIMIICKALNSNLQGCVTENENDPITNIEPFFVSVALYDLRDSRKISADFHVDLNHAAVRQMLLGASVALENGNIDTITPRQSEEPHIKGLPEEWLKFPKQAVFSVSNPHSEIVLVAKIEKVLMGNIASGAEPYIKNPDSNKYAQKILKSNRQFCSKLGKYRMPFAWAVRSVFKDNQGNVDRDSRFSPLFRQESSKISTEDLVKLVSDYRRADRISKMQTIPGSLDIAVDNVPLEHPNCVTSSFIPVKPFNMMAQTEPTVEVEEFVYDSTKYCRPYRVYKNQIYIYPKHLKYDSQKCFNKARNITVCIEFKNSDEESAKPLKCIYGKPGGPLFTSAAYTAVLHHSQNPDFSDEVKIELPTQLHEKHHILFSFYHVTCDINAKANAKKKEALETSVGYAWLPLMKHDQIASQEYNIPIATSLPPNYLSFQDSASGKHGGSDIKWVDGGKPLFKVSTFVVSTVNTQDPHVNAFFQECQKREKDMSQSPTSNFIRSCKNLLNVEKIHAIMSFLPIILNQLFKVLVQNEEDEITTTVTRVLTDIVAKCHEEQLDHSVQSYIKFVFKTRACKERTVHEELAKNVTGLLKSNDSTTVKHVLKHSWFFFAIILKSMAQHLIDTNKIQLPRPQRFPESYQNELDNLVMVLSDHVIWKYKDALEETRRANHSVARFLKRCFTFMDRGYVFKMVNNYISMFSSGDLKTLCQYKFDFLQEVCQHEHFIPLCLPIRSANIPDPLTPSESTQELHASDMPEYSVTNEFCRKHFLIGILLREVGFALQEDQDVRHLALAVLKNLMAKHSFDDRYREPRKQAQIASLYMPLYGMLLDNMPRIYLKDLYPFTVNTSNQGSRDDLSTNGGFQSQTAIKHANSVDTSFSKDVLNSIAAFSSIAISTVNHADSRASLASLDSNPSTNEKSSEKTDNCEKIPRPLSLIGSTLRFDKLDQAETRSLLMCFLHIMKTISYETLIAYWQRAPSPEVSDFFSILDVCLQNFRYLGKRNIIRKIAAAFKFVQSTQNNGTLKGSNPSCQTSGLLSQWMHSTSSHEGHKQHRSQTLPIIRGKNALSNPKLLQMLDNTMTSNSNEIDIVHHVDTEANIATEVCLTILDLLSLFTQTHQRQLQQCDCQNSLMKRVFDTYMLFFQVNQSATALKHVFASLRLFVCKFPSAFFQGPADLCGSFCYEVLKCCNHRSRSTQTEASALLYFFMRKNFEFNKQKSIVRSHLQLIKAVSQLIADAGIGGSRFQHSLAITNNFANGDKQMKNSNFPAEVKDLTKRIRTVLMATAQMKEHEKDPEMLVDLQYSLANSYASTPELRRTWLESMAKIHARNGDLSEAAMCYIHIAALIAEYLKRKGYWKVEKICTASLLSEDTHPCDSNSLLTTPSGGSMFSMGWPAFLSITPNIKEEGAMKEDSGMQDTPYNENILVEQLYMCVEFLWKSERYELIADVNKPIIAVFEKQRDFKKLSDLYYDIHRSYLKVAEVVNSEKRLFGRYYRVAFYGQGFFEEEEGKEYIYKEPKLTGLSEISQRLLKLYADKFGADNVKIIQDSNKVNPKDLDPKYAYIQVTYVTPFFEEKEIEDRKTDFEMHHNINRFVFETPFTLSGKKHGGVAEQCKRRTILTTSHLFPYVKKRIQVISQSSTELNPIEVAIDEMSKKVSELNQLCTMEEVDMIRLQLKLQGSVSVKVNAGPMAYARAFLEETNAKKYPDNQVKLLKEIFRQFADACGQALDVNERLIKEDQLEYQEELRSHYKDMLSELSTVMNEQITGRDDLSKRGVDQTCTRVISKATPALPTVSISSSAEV
inactive: [1] 0.053 | [2] -0.018 | [3] 0.062 | [4] -0.109 | [5] -0.491

DIAPH1 (UniProt O60610)
inactive: [1] -0.005 | [2] 0.013 | [3] 0.015 | [4] 0.007 | [5] 0.023

DAZAP1 (UniProt Q96EP5)
inactive: [1] 0.011 | [2] -0.046 | [3] 0.005 | [4] 0.088 | [5] -0.086

DNAH10 (UniProt Q8IVF4)
inactive: [1] 0.069 | [2] 0.014 | [3] 0.095 | [4] -0.081 | [5] -0.274

CNP (UniProt P09543)
inactive: [1] -0.022 | [2] 0.001 | [3] 0.036 | [4] 0.016 | [5] 0.021

CLUH, A0A494C0R8
inactive: [1] 0.014 | [2] 0.118 | [3] 0.133 | [4] -0.116 | [5] 0.132

CLASP2 isoform 3 (UniProt O75122)
inactive: [1] 0.002 | [2] -0.028 | [3] 0.079 | [4] -0.003 | [5] -0.061

DMXL1 (UniProt Q9Y485)
inactive: [1] 0.011 | [2] 0.01 | [3] 0 | [4] -0.005 | [5] 0.016

DLG3 isoform 2 (UniProt Q92796)
Chain of UniProt Q92796 (Q92796 whole entry, looked up): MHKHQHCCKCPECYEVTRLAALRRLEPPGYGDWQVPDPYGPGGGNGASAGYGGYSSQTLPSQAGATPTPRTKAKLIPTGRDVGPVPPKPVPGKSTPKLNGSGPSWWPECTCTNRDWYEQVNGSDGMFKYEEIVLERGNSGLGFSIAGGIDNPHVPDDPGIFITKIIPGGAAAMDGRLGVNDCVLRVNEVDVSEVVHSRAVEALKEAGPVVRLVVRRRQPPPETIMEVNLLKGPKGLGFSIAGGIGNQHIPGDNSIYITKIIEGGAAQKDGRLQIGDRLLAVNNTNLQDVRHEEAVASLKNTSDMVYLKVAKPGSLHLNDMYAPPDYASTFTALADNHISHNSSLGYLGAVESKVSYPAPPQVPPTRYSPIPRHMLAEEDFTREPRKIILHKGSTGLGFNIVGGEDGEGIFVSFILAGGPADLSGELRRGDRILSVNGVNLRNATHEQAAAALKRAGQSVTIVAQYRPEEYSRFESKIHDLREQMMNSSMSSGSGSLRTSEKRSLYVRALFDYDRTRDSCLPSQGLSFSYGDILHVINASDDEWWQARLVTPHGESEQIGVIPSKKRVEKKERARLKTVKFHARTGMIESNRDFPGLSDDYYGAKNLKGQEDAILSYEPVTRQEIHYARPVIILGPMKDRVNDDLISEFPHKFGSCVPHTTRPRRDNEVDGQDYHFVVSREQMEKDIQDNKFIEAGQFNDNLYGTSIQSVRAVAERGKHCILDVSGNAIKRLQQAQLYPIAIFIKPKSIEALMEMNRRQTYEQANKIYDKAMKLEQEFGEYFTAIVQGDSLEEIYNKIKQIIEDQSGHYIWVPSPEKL
inactive: [1] 0 | [2] -0.082 | [3] -0.085 | [4] 0.019 | [5] 0.048

DOCK8 (UniProt Q8NF50)
inactive: [1] -0.011 | [2] -0.004 | [3] 0.013 | [4] 0.005 | [5] 0.05

DDA1 (UniProt Q9BW61)
inactive: [1] 0.073 | [2] 0.024 | [3] -0.016 | [4] -0.003 | [5] 0.029

CLP1 (UniProt Q92989)
inactive: [1] -0.023 | [2] -0.002 | [3] -0.023 | [4] 0.026 | [5] -0.1

DFFB (UniProt O76075)
inactive: [1] 0.06 | [2] -0.057 | [3] 0.061 | [4] -0.032 | [5] 0.081

CHURC1 isoform 2 (UniProt Q8WUH1)
inactive: [1] 0.045 | [2] -0.05 | [3] -0.046 | [4] -0.014 | [5] -0.063

DDX39A (UniProt O00148)
Chain of UniProt O00148 (O00148 whole entry, looked up): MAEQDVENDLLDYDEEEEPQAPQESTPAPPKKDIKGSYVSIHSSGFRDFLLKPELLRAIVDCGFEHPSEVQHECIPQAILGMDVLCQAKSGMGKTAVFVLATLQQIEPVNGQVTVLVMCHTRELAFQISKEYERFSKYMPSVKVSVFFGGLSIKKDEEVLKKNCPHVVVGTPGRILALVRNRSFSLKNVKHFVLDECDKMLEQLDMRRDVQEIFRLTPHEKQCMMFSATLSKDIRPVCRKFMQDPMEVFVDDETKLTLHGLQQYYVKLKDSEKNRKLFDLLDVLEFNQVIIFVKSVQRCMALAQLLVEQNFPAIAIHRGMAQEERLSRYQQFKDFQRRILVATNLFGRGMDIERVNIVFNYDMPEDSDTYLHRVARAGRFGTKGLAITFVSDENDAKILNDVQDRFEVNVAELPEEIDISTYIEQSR
inactive: [1] -0.022 | [2] -0.018 | [3] 0.02 | [4] -0.016 | [5] 0

CYP24A1 (UniProt Q07973)
inactive: [1] 0.02 | [2] 0.142 | [3] 0.096 | [4] -0.136 | [5] -0.262

CMTM3 (UniProt Q96MX0)
Chain of UniProt Q96MX0 (Q96MX0 whole entry, looked up): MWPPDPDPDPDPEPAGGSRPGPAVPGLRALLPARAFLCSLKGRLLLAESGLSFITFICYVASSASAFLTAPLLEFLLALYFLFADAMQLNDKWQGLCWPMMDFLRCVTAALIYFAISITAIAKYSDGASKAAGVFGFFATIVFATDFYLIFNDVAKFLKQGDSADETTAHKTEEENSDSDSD
inactive: [1] 0.058 | [2] -0.097 | [3] -0.018 | [4] 0.015 | [5] -0.024

CXorf38 (UniProt Q8TB03)
inactive: [1] 0.021 | [2] 0.007 | [3] -0.021 | [4] -0.004 | [5] 0.031

COG6 (UniProt Q9Y2V7)
inactive: [1] -0.023 | [2] 0.011 | [3] 0.029 | [4] -0.032 | [5] 0.069

DHCR7 (UniProt Q9UBM7)
inactive: [1] -0.107 | [2] 0.028 | [3] -0.031 | [4] -0.045 | [5] 0.091

COQ8A (UniProt Q8NI60)
inactive: [1] 0.048 | [2] 0.065 | [3] 0.03 | [4] 0.007 | [5] 0

CXXC1 isoform 2 (UniProt Q9P0U4)
Chain of UniProt Q9P0U4 (Q9P0U4 whole entry, looked up): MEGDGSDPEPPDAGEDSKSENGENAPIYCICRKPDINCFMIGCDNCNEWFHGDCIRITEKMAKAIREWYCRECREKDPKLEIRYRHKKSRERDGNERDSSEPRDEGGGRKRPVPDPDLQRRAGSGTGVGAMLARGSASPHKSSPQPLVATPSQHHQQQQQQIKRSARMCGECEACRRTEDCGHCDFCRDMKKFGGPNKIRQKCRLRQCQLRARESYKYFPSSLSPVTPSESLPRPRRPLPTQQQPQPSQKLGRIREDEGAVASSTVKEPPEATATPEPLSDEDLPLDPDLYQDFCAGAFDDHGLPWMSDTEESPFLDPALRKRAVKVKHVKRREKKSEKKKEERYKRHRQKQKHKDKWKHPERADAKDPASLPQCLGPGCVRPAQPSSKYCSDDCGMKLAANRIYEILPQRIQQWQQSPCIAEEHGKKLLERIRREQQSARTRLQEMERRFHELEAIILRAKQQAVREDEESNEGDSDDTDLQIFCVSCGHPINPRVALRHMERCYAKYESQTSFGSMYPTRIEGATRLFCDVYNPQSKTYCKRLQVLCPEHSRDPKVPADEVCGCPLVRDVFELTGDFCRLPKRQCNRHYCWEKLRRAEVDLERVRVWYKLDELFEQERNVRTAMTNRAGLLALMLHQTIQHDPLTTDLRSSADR
inactive: [1] 0.006 | [2] 0.07 | [3] 0.032 | [4] -0.173 | [5] 0.029

DNAH5 (UniProt Q8TE73)
inactive: [1] -0.019 | [2] 0.018 | [3] 0.007 | [4] -0.087 | [5] -0.216

CUL1 (UniProt Q13616)
inactive: [1] 0.017 | [2] -0.027 | [3] -0.007 | [4] 0.016 | [5] -0.001

CORO7 isoform 3 (UniProt P57737)
inactive: [1] -0.003 | [2] -0.006 | [3] 0.033 | [4] 0.018 | [5] 0.036

DES (UniProt P17661)
inactive: [1] 0 | [2] 0.05 | [3] 0.062 | [4] -0.219 | [5] -0.131

CNOT4 isoform 9 (UniProt O95628)
inactive: [1] -0.173 | [2] 0.081 | [3] -0.014 | [4] -0.066 | [5] -0.551

CSDE1 isoform 4 (UniProt O75534)
Chain of UniProt O75534 (O75534 whole entry, looked up): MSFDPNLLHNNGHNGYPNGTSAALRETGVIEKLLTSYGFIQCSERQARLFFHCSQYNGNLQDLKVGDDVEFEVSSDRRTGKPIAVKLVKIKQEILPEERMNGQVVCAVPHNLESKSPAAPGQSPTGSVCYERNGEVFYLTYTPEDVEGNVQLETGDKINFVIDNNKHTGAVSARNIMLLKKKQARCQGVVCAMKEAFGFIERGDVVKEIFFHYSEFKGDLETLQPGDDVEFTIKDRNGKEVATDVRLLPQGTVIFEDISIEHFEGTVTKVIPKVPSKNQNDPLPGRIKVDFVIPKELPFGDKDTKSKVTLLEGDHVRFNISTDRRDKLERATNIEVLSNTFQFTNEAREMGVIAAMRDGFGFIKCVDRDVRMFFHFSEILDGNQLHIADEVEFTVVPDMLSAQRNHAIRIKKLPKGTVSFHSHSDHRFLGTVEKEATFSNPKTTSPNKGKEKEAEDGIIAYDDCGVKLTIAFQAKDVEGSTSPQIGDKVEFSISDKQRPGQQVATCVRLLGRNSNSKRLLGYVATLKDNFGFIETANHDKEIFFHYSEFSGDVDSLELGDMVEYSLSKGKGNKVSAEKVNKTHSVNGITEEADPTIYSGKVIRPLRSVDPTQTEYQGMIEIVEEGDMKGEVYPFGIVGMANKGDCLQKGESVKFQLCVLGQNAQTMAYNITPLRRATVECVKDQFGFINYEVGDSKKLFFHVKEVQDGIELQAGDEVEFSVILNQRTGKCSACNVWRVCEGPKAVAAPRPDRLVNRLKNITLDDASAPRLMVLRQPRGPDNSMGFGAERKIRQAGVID
inactive: [1] -0.012 | [2] -0.009 | [3] -0.017 | [4] 0.046 | [5] 0.04

CHORDC1 (UniProt Q9UHD1)
inactive: [1] 0.025 | [2] 0.006 | [3] -0.01 | [4] 0.017 | [5] 0.037

DARS (UniProt P14868)
inactive: [1] -0.01 | [2] 0.001 | [3] 0.037 | [4] 0.043 | [5] 0.025

CSNK2A2 (UniProt P19784)
inactive: [1] -0.02 | [2] -0.033 | [3] -0.213 | [4] 0.038 | [5] 0.015

CPT1A (UniProt P50416)
inactive: [1] 0.042 | [2] 0.03 | [3] -0.004 | [4] 0.07 | [5] 0.011

CMPK2 (UniProt Q5EBM0)
inactive: [1] 0.008 | [2] 0.091 | [3] -0.024 | [4] 0.039 | [5] -0.098

COG4 (UniProt Q9H9E3)
inactive: [1] 0.005 | [2] 0.034 | [3] 0.096 | [4] -0.036 | [5] 0.011

CKAP5 (UniProt Q14008)
inactive: [1] -0.008 | [2] -0.019 | [3] 0.01 | [4] 0.014 | [5] 0.048

CNTN4 (UniProt Q8IWV2)
inactive: [1] 0.046 | [2] 0.073 | [3] 0.105 | [5] -0.319

CKAP2 (UniProt Q8WWK9)
inactive: [1] 0.052 | [2] 0.066 | [3] 0.001 | [4] -0.003 | [5] -0.021

CHUK (UniProt O15111)
inactive: [1] -0.02 | [2] 0.032 | [3] 0 | [4] -0.026 | [5] 0.015

CSNK1E (UniProt P49674)
inactive: [1] -0.004 | [2] -0.072 | [3] -0.031 | [4] 0.031 | [5] -0.005

DEF6 (UniProt Q9H4E7)
inactive: [1] -0.061 | [2] -0.05 | [3] -0.027 | [4] 0.036 | [5] -0.037

CNOT6L (UniProt Q96LI5)
inactive: [1] -0.014 | [2] 0.017 | [3] -0.013 | [4] -0.049 | [5] -0.164

DERA (UniProt Q9Y315)
inactive: [1] 0.025 | [2] 0.012 | [3] -0.051 | [4] 0.061 | [5] 0.209

CSRP2 (UniProt Q16527)
inactive: [1] -0.031 | [2] -0.018 | [5] 0.003

CLIP1, A0A3B3ITA2
inactive: [3] 0.035 | [5] -0.123

CRLS1 (UniProt Q9UJA2)
inactive: [1] -0.349 | [2] 0.044 | [5] 0.065

CNNM2 (UniProt Q9H8M5)
inactive: [3] 0.041 | [4] 0.034 | [5] 0.014

DHX32 (UniProt Q7L7V1)
inactive: [3] -0.086 | [5] -0.009
